Hits are enriched below; roughly 32% of the tested compounds scored in any of these assays.
PostGolgi yeast: growth inhibition of a yeast mutant, post-Golgi transport screen; post-Golgi transport phenotypic cell assay; inhibition, % at 10 µM; 98,000 compounds, 0.9% hits; AID 739;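 also: yeast cells grown in 1536-well plates; yeast grown about 18 h at 30C before absorbance read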
CYP2C19 activ: increases human CYP2C19 enzyme activity | activation factor at 5 µM | recombinant CYP2C19, luciferin-H EGE luminescence; stronger effect = higher value; 0 = fully inhibited enzyme, 1 = untreated enzyme | AID 1025 | 96,000 tested, under 10 active | P33261;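 active = activation factor of at least 2 at 5 µM in the primary screen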;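 also: 0 = wells with 2.5 mM tranylcypromine and 1 = vehicle-only wells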
CYP2C9 act: CYP2C9 (human) activation. recombinant CYP2C9, luciferin-H conversion, luminescence; stronger effect = higher value; factor 1 = untreated enzyme, 0 = blocked. activation factor at 5 µM. 96,000 compounds, 1.4% hits. AID 1024;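 active = activation factor of 2 or more for CYP2C9 at a 5 µM dose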;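 also: 0 = sulfaphenazole-blocked wells and 1 = vehicle-only wells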
Target sequence (P11712 whole entry, looked up): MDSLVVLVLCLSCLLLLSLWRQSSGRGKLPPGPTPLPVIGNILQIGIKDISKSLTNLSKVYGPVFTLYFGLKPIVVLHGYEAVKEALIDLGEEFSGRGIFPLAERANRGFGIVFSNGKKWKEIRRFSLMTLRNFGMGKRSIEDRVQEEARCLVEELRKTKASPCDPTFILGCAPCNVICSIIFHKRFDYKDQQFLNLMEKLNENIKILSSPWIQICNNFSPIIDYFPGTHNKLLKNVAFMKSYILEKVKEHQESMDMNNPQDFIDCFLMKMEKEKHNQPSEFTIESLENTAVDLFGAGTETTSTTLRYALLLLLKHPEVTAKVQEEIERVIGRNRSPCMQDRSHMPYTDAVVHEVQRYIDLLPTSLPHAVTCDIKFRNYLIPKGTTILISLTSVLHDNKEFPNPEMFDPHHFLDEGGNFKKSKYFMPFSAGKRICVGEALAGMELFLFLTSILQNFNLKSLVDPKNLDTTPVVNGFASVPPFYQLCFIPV
CYP2C9 inhib: human CYP2C9 inhibition. inhibition, % at 5 µM. 96,000 compounds, 20% hits. CYP2C9 Supersomes, luciferin-H conversion, luminescence. P11712. AID 777;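 active = blocking of liver enzyme CYP2C9 beyond about 50% at 5 µM, limit read from the data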
PostGolgi ctrl: growth of the yeast control strain, post-Golgi counter-screen. efflux-deficient yeast background strain, growth absorbance A615, 16 h. 98,000 compounds, 5% hits. inhibition, % at 10 µM
CYP2C19 inh: human CYP2C19 inhibition; P33261; CYP2C19 Supersomes, luciferin-H EGE luminescence, 30 min; inhibition, % at 5 µM; 96,000 compounds, 21% hits; AID 778;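 active = CYP2C19 inhibition above a set limit at 5 µM in the primary screen, cut at about 50% in these data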;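 also: plate controls were negative control wells for no effect and 2.5 mM tranylcypromine positive control for full effect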
An asterisk follows results filed as active; · = no result given. Rule as the data show it, unless noted: active = inhibition above about 30%; inactive = the rest.

SMILES | PostGolgi yeast | CYP2C19 activ | CYP2C9 act | CYP2C9 inhib | PostGolgi ctrl | CYP2C19 inh
CCC(CC)c1nnc(NC(=O)C2COc3ccccc3O2)s1 (centres undefined) | -10.6 | · | · | · | 19.7 | ·
COc1ccc(C)cc1Nc1cc(C)nc2nc(C)nn12 | 0.3 | 0.9 | 0.9 | 6.8 | 8.4 | 8.8
CS(=O)(=O)N(CC(=O)N1CCC(C(N)=O)CC1)c1ccc(Cl)c(C(F)(F)F)c1 | -9.1 | 1.1 | 1 | -4.5 | 1.1 | -5.3
O=C(c1n[nH]c2ccccc12)N1CCN(S(=O)(=O)c2ccc3ccccc3c2)CC1 | 14.1 | 0.8 | 0.4 | 55.6* | 55.8* | 22.1
CCN(CC(=O)NC1CCCCCC1)S(=O)(=O)c1ccccc1 | 20.7 | 0.7 | 0.8 | 21.3 | 6.3 | 27.8
O=C(c1cccc(F)c1)N1CCN(c2cc(N3CCCCC3)c(F)cc2[N+](=O)[O-])CC1 | -11.7 | 0.1 | 0.1 | 88.8* | 52.2* | 90.8*
O=c1n(-c2ccccc2)c(=O)n(Cc2ccccn2)n1Cc1ccccn1 | 2.9 | 1 | 1.2 | -15.2 | -0.5 | -4.8
CCOC(=O)C1CCN(S(=O)(=O)c2cc(Br)cc3c2N(C(=O)C2CC2)CC3)CC1 | -0.5 | 0.4 | 0.6 | 35.3 | 6.0 | 59.8*
CCN(CC)c1ccc(NC(=O)c2ccco2)cc1 | -3.1 | 0.7 | 0.9 | 6.3 | -2.1 | 31.4
O=[N+]([O-])c1ccc(N2CCOCC2)cc1NCc1ccccc1 | -0.6 | 0.6 | 0.7 | 33.3 | 6.9 | 41.4
CC1Cc2ccccc2N1C(=O)Cn1c(=O)oc2cc(S(=O)(=O)NC3CCCC3)ccc21 (centres undefined) | 7.8 | 0.7 | 0.3 | 69.2* | 23.9 | 31.3
Cc1occc1-c1nnc(SCC(=O)N2CCOCC2)n1CCc1ccccc1 | 1.6 | 1 | 1 | -3.7 | 30.0 | -4.9
CCC(C)N(CC(=O)NCc1ccc(OC)cc1)C(=O)c1csnn1 (centres undefined) | -3.3 | 0.8 | 1.1 | -5.7 | 7.9 | 18.8
CN(C)c1ccc(C2OC(=O)C(C)(C)C(=O)C2(C)C)cc1 (centres undefined) | 2.9 | 0.9 | 1 | 1.3 | 5.9 | 14.5
CS(=O)(=O)c1ccccc1-c1nc(-c2ccc(C(F)(F)F)cc2)no1 | -11.8 | 1 | 3.1* | -208.0 | 31.4* | 4.6
CCCc1cc(C(=O)Nc2cc(C)on2)no1 | 5.3 | 1 | 1 | 1.4 | 6.4 | -0.8
O=C1CSC(=Nc2ccccc2)N1 | 5.7 | 1 | 1 | 1.9 | 0.7 | 0.6
CC1=C(C#N)C(Nc2ccc(C)cn2)(C(F)(F)F)C(=O)N1 (centres undefined) | 0.8 | 0.1 | 0.6 | 41.7 | 13.5 | 89.1*
CN(C)c1ccc(C(=O)c2ccc(N(C)C)c(N)c2)cc1N | 7.9 | 0.2 | 1.5 | -50.8 | 3.0 | 80.8*
CCOC(=O)CSc1n[nH]c(NC(=O)c2cccc(C(F)(F)F)c2)n1 | -1.3 | 0.6 | 0.6 | 37.9 | 12.0 | 41.3
CN(C)c1ncc(S(=O)(=O)c2ccc(Cl)cc2)c(-c2ccc(Cl)cc2Cl)n1 | 2.3 | 0.2 | 0.6 | 38.4 | 49.3* | 81.1*
CC(=O)Oc1ccc(C)cc1-n1nc2ccccc2n1 | 7.7 | 0.6 | 0.8 | 20.9 | 6.2 | 36.0
COc1ccccc1NC(=O)N(Cc1ccccc1)C1=NCC(C)S1 (centres undefined) | 6.6 | 1 | 0.3 | 73.2* | 27.8 | 3.0
Cc1cc(C)n(C(=O)C(C)N2C(=O)c3ccccc3C2=O)n1 (centres undefined) | 0.7 | 0.5 | 0.8 | 16.6 | -2.8 | 49.5
O=C(OCCCCN1C(=O)c2ccccc2C1=O)c1n[nH]c2ccccc12 | -0.2 | 0.2 | 0.1 | 86.3* | 28.1 | 83.7*
SMILES | PostGolgi yeast | CYP2C19 activ | CYP2C9 act | CYP2C9 inhib | PostGolgi ctrl | CYP2C19 inh
Cc1cccc(NS(=O)(=O)c2cc(C(=O)OCC(=O)Nc3cc(C)on3)ccc2C)c1 | -6.1 | 0.5 | 0.2 | 83.6* | -0.1 | 48.1
Cc1ccc(C)c(NC(=S)NC(NC(=O)N(C)C)C(Cl)(Cl)Cl)c1 (centres undefined) | -2.0 | 0.3 | 0.2 | 77.9* | 1.4 | 69.8*
O=C(NCCCN1CCCC1=O)c1ccccc1NS(=O)(=O)c1ccc(Br)cc1 | 8.8 | 0.7 | 0.2 | 79.6* | 1.2 | 34.7
COc1cc2c(cc1OC)C(C(=O)N1CCN(c3ccccn3)CC1)C(c1cccs1)N(C)C2=O (centres undefined) | 0.0 | 1 | 0.9 | 9.3 | -3.0 | 2.0
COC(=O)c1c(C)cc(C)n2c1nc1ccccc12 | 3.2 | 1 | 1 | 2.3 | 6.7 | -1.2
CN1CCC(N(C)C(=O)CCc2nc3ccccc3c(=O)[nH]2)CC1 | -36.9 | 1.1 | 1.1 | -7.4 | 5.8 | -10.7
O=C(Nc1ccc(N2CCOCC2)cc1)Nc1cnsn1 | 10.2 | 1 | 1 | -4.9 | 5.3 | 2.1
Cc1nnc(SCC(=O)NCCN2C(=O)CSC2=O)s1 | 7.2 | 1 | 1.1 | -6.2 | -1.7 | -0.8
O=C(CSc1nc(C2CCCCC2)n(-c2ccccc2)n1)NCCN1C(=O)CSC1=O | 0.4 | 0 | 0 | 97.7* | 0.6 | 95.3*
c1cncc(-c2nc(N3CCCCCC3)c3ccccc3n2)c1 | -9.5 | 0.6 | 0.2 | 76.9* | 66.2* | 39.0
N#CCC(CNc1ncc(C(F)(F)F)cc1Cl)OC(=O)c1ccc(Cl)cc1 (centres undefined) | 9.8 | 0.2 | 1.1 | -8.6 | 26.3 | 83.6*
CC(C)(O)C1=NOC(c2ccccc2)C1 (centres undefined) | -1.3 | 1 | 1 | -2.9 | -3.5 | -3.9
COCc1nnc(NC(=O)CCSc2ccccc2)s1 | -2.5 | 0.7 | 0.9 | 5.2 | 5.7 | 29.8
O=C(Nc1ccc2c(c1)OCO2)C(c1ccccc1)N1CCC2(CC1)OCCO2 (centres undefined) | 12.4 | 0.1 | 0.2 | 78.9* | -2.2 | 90.3*
COc1ccc(N(C(=O)Cn2nnc3ccccc32)C(C(=O)NCc2ccco2)c2cccnc2)cc1 (centres undefined) | 2.1 | 0.2 | 0.9 | 6.9 | -2.6 | 78.0*
O=C(c1ccc(S(=O)(=O)N2CCCCCC2)cc1)N1CCN(c2ccccn2)CC1 | 4.5 | 0.9 | 0.3 | 69.4* | 20.2 | 7.5
COc1ccc(Cl)cc1S(=O)(=O)NCc1cccs1 | -2.5 | 0 | 2.5* | -148.8 | 10.9 | 97.2*
CC1=NNC(=O)C1CCC(=O)N/N=C\c1ccccc1[N+](=O)[O-] (centres undefined) | 4.2 | 0.9 | 1 | 0.9 | 13.4 | 10.1
CC(=O)NCCC(=O)Nc1ccc(F)cc1C | -2.1 | 1 | 0.9 | 7.8 | 31.4* | 1.5
COc1ccc(CNC(=O)C2COc3ccccc3O2)cc1 (centres undefined) | 6.8 | · | · | · | 0.5 | ·
CCC(C)(C)n1nnnc1C(c1ccc(OC)c(OC)c1)N1CCN(c2ccc(F)cc2)CC1 (centres undefined) | -0.6 | · | · | · | 2.4 | ·
COCc1nc2ccccc2n1Cc1cccc(C)c1 | 20.8 | 0.7 | 0.9 | 9.9 | 19.8 | 32.5
CN=c1scc(C)n1/N=C/c1ccc(O)c(O)c1O | -4.7 | 0.9 | 1 | 1.8 | 5.8 | 13.7

Bioassay records from PubChem.
